Bioassay records deposited in PubChem BioAssay by National Center for Advancing Translational Sciences (NCATS).
In the library only some 5.7% were active in any assay of this set; here they are far more common.
HT1080-NT tox = kills 2HG-producing HT-1080-NT fibrosarcoma cells | HT-1080-NT fibrosarcoma viability, CellTiter-Glo ATP luminescence, 48 h | Potency, µM (top dose mostly 46.1 µM), actives largely listed as cytotoxic | 360,000 tested, 1.6% active | AID 686970;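 also: NT is the 2HG producing partner of a matched IDH1 knockdown line; nearly all actives have a fitted effect of over 55% in size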
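Compounds were tested in concentration-response format on HT-1080-NT cells for 48 hours at 37 degrees C. Cell viability came from CellTiter-Glo luminescence; curves were classified by r2, response magnitude and activity.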
KB-V1 MDR tox = kills drug-selected multidrug resistant KB-V1 cells; KB-V1 MDR cells viability, CellTiter-Glo, 72 h; Potency, µM (doses to about 46.1 µM), most hits filed as cytotoxic; 400,000 tested, 3.4% active; also: nearly all actives have a fitted effect of over 60% in size
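KB-V1, DMEM (no phenol red) + 10% FBS; cpd pin-transferred, titration series; 72 h, 37 degrees C; CellTiter-Glo, luminescence. Data normalized, curve-fit.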
HT1080 IDH1KD tx = toxicity to HT-1080 IDH1 knockdown cells (counter line). HT-1080 IDH1 knockdown viability, ATP luminescence, 48 h. Potency, µM (highest dose often 46.1 µM), most hits filed as cytotoxic. 360,000 tested, 2% active. AID 686971
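In this qHTS, HT-1080 cells depleted of IDH1 are exposed for 48 h at 37 °C to compound titrations. Toxicity is scored from CellTiter-Glo luminescence, with DMSO as full viability and medium alone as none.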
KB-3-1 tox = KB-3-1 parental cell cytotoxicity. Potency, µM (series often up to 46.1 µM), most hits filed as cytotoxic. AID 1347075. 400,000 tested, 1.4% active. KB-3-1 viability, CellTiter-Glo ATP luminescence, 72 h; also: nearly all actives have a fitted effect of over 60% in size
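Screening of KB-3-1 cells (DMEM, 10% FBS, phenol-red free) ran from lowest to highest compound concentration; after 72 h at 37 °C viability was read luminescently and curves fitted.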
Large screens that a line does not name were inactive; ! = repeats disagree. Calls follow the shape of the dose curve; as a rule, active = well fitted curve in the direction sought with a large enough effect; inconclusive = small, poorly fitted or top-dose-only effect, or another doubt; inactive = no such curve, though single readings can be large; an effect the other way counts as inactive or inconclusive.

Cc1ccc(C(=O)Nc2ccccc2-c2ccccc2)cc1S(=O)(=O)Nc1cccc(C)c1C	HT1080-NT tox inconclusive, HT1080 IDH1KD tx inconclusive
COc1ccc(/C(N)=N/OC(=O)c2c(-c3ccccc3Cl)noc2C)cc1OC	HT1080-NT tox inconclusive, KB-V1 MDR tox inconclusive, HT1080 IDH1KD tx 16µM, KB-3-1 tox inconclusive
OC(CN1CCCCC1)c1ccccc1 (stereo unspecified)	none (no result: HT1080-NT tox, HT1080 IDH1KD tx)
CCc1nnc(NC(=O)C2CCN(c3ncnc4sc(C)c(C)c34)CC2)s1	KB-V1 MDR tox inconclusive
S=C(Nc1ccccc1Cl)N1CCN(c2ccccn2)CC1	none
CSc1ccc2nnc(-c3ccc(C)cc3)n2n1	none (no result: HT1080-NT tox, HT1080 IDH1KD tx)
O=C(NCc1ccco1)C1CCN(C(=O)c2cc3sccc3n2Cc2ccc(F)cc2)CC1	HT1080-NT tox inconclusive, KB-V1 MDR tox inconclusive, HT1080 IDH1KD tx inconclusive
COCCn1c(CN2CCN(c3ccccc3)CC2)nc2c1c(=O)n(C)c(=O)n2C	none
CN(CC(=O)Nc1cccc(F)c1)C(=O)c1ccc(COc2ccccc2)o1	KB-V1 MDR tox 21µM
COc1ccc(-n2c(-c3cc(-c4ccccc4)sc3N)n[nH]c2=S)cc1	HT1080-NT tox 16µM, HT1080 IDH1KD tx inconclusive, KB-3-1 tox inconclusive
CCOC(=O)c1c(C)[nH]c(C)c1S(=O)(=O)N(C)CC(=O)Nc1ccc(OC)cc1	none (no result: HT1080-NT tox, HT1080 IDH1KD tx)
Cc1ccc(C(O)(C(=O)NNS(=O)(=O)c2ccc(C)cc2)c2ccc(C)cc2)cc1	KB-V1 MDR tox inconclusive
CN(C)CCCNC(=O)/C(=C\c1ccc(-c2ccc(Br)cc2)o1)NC(=O)c1ccccc1	HT1080-NT tox inconclusive, HT1080 IDH1KD tx 23µM, KB-3-1 tox inconclusive
CCCn1c(CN(C)Cc2ccccc2)nc2c1c(=O)n(C)c(=O)n2C	KB-V1 MDR tox inconclusive
Cc1nc2scc(-c3ccccc3)c2c(=O)n1N=C1C=CC(=O)C=C1	HT1080-NT tox 18µM, KB-V1 MDR tox inconclusive, HT1080 IDH1KD tx inconclusive
CC1=NN(C(=O)c2ccc(Cn3nc(C)c([N+](=O)[O-])c3C)cc2)C(O)(C(F)(F)F)C1 (stereo unspecified)	HT1080-NT tox 4.47µM, KB-V1 MDR tox 9.2µM, HT1080 IDH1KD tx 1.78µM
O=C1c2ccccc2C(=O)N1CCc1csc(-c2cccc(Cl)c2)n1	KB-V1 MDR tox inconclusive
CCOC(=O)c1c(-c2ccc(OC)cc2)csc1/N=C/C1C(=O)CCCC1=O	HT1080-NT tox inconclusive, HT1080 IDH1KD tx 18µM
O=C(CCl)N(c1ccccc1)C1CCS(=O)(=O)C1 (stereo unspecified)	HT1080-NT tox inconclusive, KB-V1 MDR tox inconclusive, HT1080 IDH1KD tx 18µM
Cc1cc(C(=O)Cn2nnc3ccccc3c2=O)c(C)n1-c1ccccc1F	KB-V1 MDR tox inconclusive, HT1080 IDH1KD tx inconclusive, KB-3-1 tox 5.17µM
O=c1c2cnn(-c3ccccc3)c2ncn1CCc1ccccc1	none
CCSc1nnc2c(n1)[nH]c1c(C)cccc12	HT1080-NT tox inconclusive, KB-V1 MDR tox 16.4µM, HT1080 IDH1KD tx inconclusive, KB-3-1 tox inconclusive
C[N+]1(CC(=O)c2ccc(Oc3ccc(C(=O)C[N+]4(C)CCOCC4)cc3)cc2)CCOCC1	none (no result: HT1080-NT tox, HT1080 IDH1KD tx)
O=C(/C=C/c1ccc(Br)o1)NC(c1ccccc1)c1ccccc1	KB-V1 MDR tox 23µM
Cc1ccc(NC(=O)Cn2nc(C)c(S(=O)(=O)N(C)C)c2C)cc1C	KB-V1 MDR tox 23.1µM
COc1ccccc1N1CCN(C(=O)CSc2n[nH]c(-c3ccccc3Cl)n2)CC1	none (no result: HT1080-NT tox, HT1080 IDH1KD tx)
O=C(CSc1nc(-c2ccccc2)nc2c1CCCC2)c1ccc(F)cc1	none (no result: HT1080-NT tox, HT1080 IDH1KD tx)
C=CCn1c(-c2cccs2)nc2ccccc21	none
COc1ccc(C)cc1S(=O)(=O)N1CCN(C/C=C/c2ccccc2)CC1	KB-V1 MDR tox 18µM
CCOC(=O)c1ccccc1NC(=O)C1CCN(c2ncnc3sc(C)c(C)c23)CC1	KB-V1 MDR tox 23µM, KB-3-1 tox inconclusive
CCOc1cccc(-c2nn(-c3ccccc3)cc2/C=C(/C#N)C(=O)NCCCn2ccnc2)c1	HT1080-NT tox 26µM, KB-V1 MDR tox inconclusive, HT1080 IDH1KD tx inconclusive
Cc1ccccc1Nc1c(-c2ccc(N3CCOCC3)cc2)nc2ccc(Br)cn12	none (no result: HT1080-NT tox, HT1080 IDH1KD tx)
COc1ccccc1C1SCCN1S(=O)(=O)c1cccc(C(F)(F)F)c1 (stereo unspecified)	KB-V1 MDR tox 16µM
CCOC(=O)c1c(NC(=S)NCCc2ccccc2)sc2c1CC(C(C)C)OC2 (stereo unspecified)	KB-V1 MDR tox 21µM
COc1cccc(CNC(=O)c2sc3nc4n(c(=O)c3c2C)CCC4)c1	KB-3-1 tox inconclusive (no result: HT1080-NT tox, HT1080 IDH1KD tx)
Cc1cc(Nc2ccc3c(c2)OCCO3)c2cc(Cl)ccc2n1	KB-V1 MDR tox 14.6µM
COc1ccc(-n2sc3c(c2=S)-c2cc(OC)ccc2NC3(C)C)cc1	HT1080-NT tox inconclusive, HT1080 IDH1KD tx inconclusive
COc1ccc(OC)c(C2CC(=O)Nc3c2c(=O)[nH]c2nc4ccccc4n32)c1 (stereo unspecified)	none (no result: HT1080-NT tox, HT1080 IDH1KD tx)
O=C(C=Cc1ccccc1)c1c[nH]c2ccccc2c1=O	HT1080-NT tox 8.2µM, KB-V1 MDR tox 7.31µM, HT1080 IDH1KD tx inconclusive, KB-3-1 tox 5.17µM
O=S(=O)(c1ccc(Br)cc1)N1CCN(c2nc(-c3ccccc3)nc3ccccc23)CC1	none (no result: HT1080-NT tox, HT1080 IDH1KD tx)
Cc1ccc(C)c(N2CCN(C(=O)CN3CCSc4ccc(S(=O)(=O)N(C)C)cc43)CC2)c1	KB-V1 MDR tox inconclusive (no result: HT1080-NT tox, HT1080 IDH1KD tx)
O=C1CCC(/C=C/c2ccccc2)=NN1	KB-V1 MDR tox 5.17µM, KB-3-1 tox inconclusive
CN(C)c1ccc(C=O)cc1Cl	none (no result: HT1080-NT tox, HT1080 IDH1KD tx)
O=C(O)c1ccc(N/N=C/c2ccc(-c3ccc(Cl)cc3Cl)o2)cc1	HT1080-NT tox inconclusive, HT1080 IDH1KD tx inconclusive, KB-3-1 tox 23µM
Cc1cc(Cl)c(S(=O)(=O)N2CCCCCC2)cc1OCC(=O)NC1CCCCC1	none
Cc1ccc(NC(=O)Nc2nnc(N(C)Cc3ccccc3)s2)cc1	none (no result: HT1080-NT tox, HT1080 IDH1KD tx)
O=C(CC(=O)NC1CCCCC1)N/N=C/c1ccc(Cl)cc1	none
Cc1nn(C)cc1C(=O)Nc1cc(Oc2ccc(Cl)cc2)cc([N+](=O)[O-])c1	KB-V1 MDR tox inconclusive, KB-3-1 tox 21µM
CN(C)C(=O)COc1ccccc1C(=O)OCC(=O)Nc1ccc(Oc2ccc(Br)cc2)cc1	none (no result: HT1080-NT tox, HT1080 IDH1KD tx)
CCN(C(=O)c1cc(Cl)ccc1Cl)C1CCS(=O)(=O)C1 (stereo unspecified)	KB-V1 MDR tox 18.4µM
COc1ccc(CN(C)CC(O)COC(c2ccc(OC)cc2)c2ccc(OC)cc2)cc1 (stereo unspecified)	HT1080-NT tox 21µM, KB-V1 MDR tox inconclusive, HT1080 IDH1KD tx inconclusive
COc1ccc(CNC(=O)c2cc3cc(OC)ccc3oc2=O)cc1	KB-V1 MDR tox inconclusive, HT1080 IDH1KD tx inconclusive, KB-3-1 tox 15µM!
Cc1cc(C)n(CC(O)Cn2c3ccc(Cl)cc3c3cc(Cl)ccc32)c(=O)n1 (stereo unspecified)	HT1080-NT tox inconclusive, KB-V1 MDR tox 16µM, HT1080 IDH1KD tx inconclusive
Cc1cc(OCCCCCNCCO)cc(C)c1Cl	HT1080-NT tox inconclusive, HT1080 IDH1KD tx 15.8µM
CCN(CC)c1cc(C)c(/C=C/c2ccnc3ccccc23)cc1C	KB-V1 MDR tox inconclusive, KB-3-1 tox 11.6µM (no result: HT1080-NT tox, HT1080 IDH1KD tx)
